Results with a measured potency or affinity are listed apart. The source made the active and inactive calls.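 Rule for the calls: active = fitted half-maximal concentration for ATP signal loss at most twice the top valid dose; inconclusive = flat curve between -70 and -30%, or an invalid fit; inactive = flat within ±30%, wrong direction, or potency past limit.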

This test is described as follows: HepG2 cell cytotoxicity, dose response, cytotoxicity control, cherry-picks, set 5 (AID 1053118).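 Note: 0% = neutral control wells and -100% = mitoxantrone positive control wells.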 The note with it: HepG2 viability, ATP luminescence, 72 h; series mostly up to 26 µM; activity change, negative = cytotoxicity: at the top concentration.
For the compound `N#Cc1ccc(-c2ccc3c(c2)[C@H]2[C@H](CCN2S(=O)(=O)c2cccc(F)c2)[C@H](CO)N3)cc1`, the “activity change, negative = cytotoxicity” value is -12.5% (inactive).

In the case of `N#Cc1ccc(-c2ccc3c(c2)[C@@H]2[C@@H](CCN2S(=O)(=O)c2cccc(F)c2)[C@@H](CO)N3)cc1`, the “activity change, negative = cytotoxicity” value was 0.13% [at 23.5 µM] (inactive).

As for `Cc1ccc([N+](=O)[O-])cc1NC(=O)CN(C(=O)c1ccccc1Cl)C1CCCCC1`, the “activity change, negative = cytotoxicity” value is -5.3% (inactive).

As for `CC1CN(C(=O)c2cc3c(=O)n4ccccc4nc3n2C)CC(C)O1` (stereo not given), the “activity change, negative = cytotoxicity” value is -14.4% (inactive).

With `CO[C@H]1CN(C)C(=O)c2cc(NC(=O)Nc3ccc(Cl)c(Cl)c3)ccc2OC[C@@H](C)NC[C@@H]1C`, the “activity change, negative = cytotoxicity” value is -26.6% (inactive).

In the case of `CCN(Cc1ccncc1)C(=O)c1ccc2c(c1)S(=O)(=O)c1ccccc1C2=O`, the “activity change, negative = cytotoxicity” value is -19.5% (inactive).

For the compound `O=C(CCNS(=O)(=O)c1cccc2nonc12)NC1CCCc2ccccc21` (stereo not given), the “activity change, negative = cytotoxicity” value was 12.6% (inactive).

For the compound `Nc1nc(-c2cc3c(cc2Cl)OCCO3)cs1`, the “activity change, negative = cytotoxicity” value was -13.3% (inactive).

On to `C[C@H](O)C#Cc1ccc2c(c1)O[C@H](CN(C)C)[C@H](C)CN([C@H](C)CO)S2(=O)=O`, for which the “activity change, negative = cytotoxicity” value is 0.849% (inactive).

Regarding `CO[C@H]1CN(C)C(=O)c2cc(NC(=O)Nc3cc(Cl)cc(Cl)c3)ccc2OC[C@H](C)NC[C@@H]1C`, the “activity change, negative = cytotoxicity” value is -14.9% (inactive).

On to `O=C(Nc1ccccc1F)N1C[C@H]2[C@@H](c3ccccc31)[C@H](CO)N2C(=O)C1CC1`, for which the “activity change, negative = cytotoxicity” value is 8.97% (inactive).

In the case of `C[C@H]1CN([C@@H](C)CO)C(=O)c2cc(NC(=O)C3CCCCC3)ccc2O[C@H]1CN(C)Cc1ccc(-c2ccccc2)cc1`, the “activity change, negative = cytotoxicity” value is -19.6% (inactive).

Turning to `CS(=O)(=O)N1CCN(c2ccc(NC(=O)c3ccc([N+](=O)[O-])o3)cc2)CC1`, the “activity change, negative = cytotoxicity” value was -28.3% (inactive).

For `O=C(Nc1ccccc1F)N1C[C@@H]2[C@H](c3ccccc31)[C@H](CO)N2C(=O)C1CCOCC1`, the “activity change, negative = cytotoxicity” value is -14.4% [at 23.5 µM] (inactive).

As to `OC(CNC1CCCc2ccccc21)COc1c(Cl)cccc1Cl` (stereo not given), the “activity change, negative = cytotoxicity” value is -7.92% (inactive).

On to `CCOc1ccccc1NC(=O)c1c(NC(=O)CCC(=O)O)sc2c1CCCCC2`, for which the “activity change, negative = cytotoxicity” value was -28.2% (inactive).

On to `CC(C)(C)[S@](=O)N1Cc2cc(C(=O)NCc3ccccc3F)nc(-c3cccc(-c4cncnc4)c3)c2[C@@H]1CCO`, for which the “activity change, negative = cytotoxicity” value is 5.05% (inactive).

With `O=C(CSc1nc2ncc(Cl)cc2[nH]1)c1c[nH]c2ccccc12`, the “activity change, negative = cytotoxicity” value is 19.1% (inactive).

In the case of `C[C@@H]1CN([C@@H](C)CO)C(=O)c2cc(-c3ccccc3)cnc2O[C@@H]1CN(C)C(=O)c1cccc(F)c1`, the “activity change, negative = cytotoxicity” value is -14.6% (inactive).

On to `CC(=O)Nc1cccc(-c2ccnc3c2CC(C)(C(=O)Nc2cccc(C(F)(F)F)c2)O3)c1` (stereo not given), for which the “activity change, negative = cytotoxicity” value is -9.23% (inactive).

As to `C[C@H](CO)N1C[C@H](C)[C@H](CN(C)Cc2ccc(-c3ccccc3)cc2)Oc2ccc(NC(=O)C3CCCCC3)cc2C1=O`, the “activity change, negative = cytotoxicity” value was -13.1% [at 23.5 µM] (inactive).

In the case of `COCC(=O)Nc1ccc2c(c1)C(=O)N(C)[C@H]1CC[C@H](CC(=O)NCc3ccccc3Cl)O[C@@H]1CO2`, the “activity change, negative = cytotoxicity” value was -9.97% [at 23.5 µM] (inactive).

Regarding `C[C@@H]1CN([C@H](C)CO)C(=O)c2cc(-c3ccccc3)cnc2O[C@H]1CN(C)C(=O)c1cccc(F)c1`, the “activity change, negative = cytotoxicity” value is -7.44% (inactive).

In the case of `O=C(CN1CCCC1)Nc1ccc(Oc2ccc(NC(=O)CN3CCCC3)cc2)cc1`, the “activity change, negative = cytotoxicity” value was -17.1% [at 8 µM] (inactive).

For the compound `S=C(NCC1CCCO1)Nc1ccc(Cl)cc1Cl` (stereo not given), the “activity change, negative = cytotoxicity” value is 3.84% (inactive).

Take `C[C@H]1CN([C@@H](C)CO)C(=O)c2cc(NC(=O)CCCN(C)C)ccc2O[C@@H]1CN(C)Cc1ccc(-c2ccccc2)cc1`: the “activity change, negative = cytotoxicity” value is -11.7% (inactive).

As to `O=C(OCC(O)C(O)COC(=O)c1ccccc1)c1ccccc1` (stereo not given), the “activity change, negative = cytotoxicity” value was -20% (inactive).

As for `COC(=O)C[C@@H]1CC[C@@H]2[C@@H](COc3ccc(NC(=O)Cc4cccs4)cc3C(=O)N2C)O1`, the “activity change, negative = cytotoxicity” value was 5.87% (inactive).

As to `Cc1cccc(NC(=O)c2ccc(C3SCC(=O)N3CCc3ccccc3)cc2)c1` (stereo not given), the “activity change, negative = cytotoxicity” value is -23.6% (inactive).

Regarding `COC(=O)C[C@H]1CC[C@H]2[C@H](COc3ccc(NC(=O)Cc4cccs4)cc3C(=O)N2C)O1`, the “activity change, negative = cytotoxicity” value is -12.2% (inactive).

For the compound `COC(=O)C[C@H]1CC[C@@H]2[C@H](COc3ccc(NC(=O)Cc4cccs4)cc3C(=O)N2C)O1`, the “activity change, negative = cytotoxicity” value is 8.89% [at 23.5 µM] (inactive).

In the case of `O=C(NCc1ccccc1)c1ccc(-c2cn[nH]c2)c2ccoc12`, the “activity change, negative = cytotoxicity” value was 42.2% (inactive).

For `O=C(NCCS(=O)(=O)N1CCN(c2ccc(F)cc2)CC1)c1ccc(Br)o1`, the “activity change, negative = cytotoxicity” value is -21.6% (inactive).

For the compound `CC(C)C(=O)Nc1ccc2c(c1)C(=O)N(C)[C@@H]1CC[C@H](CC(=O)O)O[C@@H]1CO2`, the “activity change, negative = cytotoxicity” value was 0.011% [at 23.5 µM] (inactive).

On to `C[C@H]1CN([C@@H](C)CO)C(=O)c2cc(-c3ccccc3)cnc2O[C@H]1CN(C)Cc1ccccc1`, for which the “activity change, negative = cytotoxicity” value is -17.2% (inactive).

The values are drawn from PubChem BioAssay AID1053118 (Broad Institute, 2014).
